Most compounds without a hit are left out; they make up all but 10% or so of the library.
JMJD2A Tudor – blocks the human JMJD2A Tudor domain; O75164; AlphaScreen JMJD2A-Tudor / H3K4me3 peptide binding; Potency, µM (series often up to 114 µM), usual class: inhibitors; hit rate 4.4% among 390,000; AID 504339; further: nearly all actives have a fitted effect of over 50% in size
BAZ2B block – blocks human BAZ2B | Q9UIF8 | AlphaScreen BAZ2B-H3K14Ac peptide displacement | Potency, µM (top dose mostly 114 µM), hits mostly inhibitors | hit rate 4.4% among 360,000 | AID 504333; further: nearly all actives have a fitted effect of over 60% in size
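Compounds, titrated to a top concentration of 110 uM, were incubated 30 min at room temperature with preformed BAZ2B/acetyl-K14 H3 peptide complex (50 nM each). Proximity signal was measured by AlphaScreen after 20 min with beads.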
Six1-Eya2 blk – Six1/Eya2 interaction inhibition; Q15475+O00167; hit rate 0.56% among 360,000; AID 651725; AlphaScreen GST-Six1/His-Eya2 binding, biochemical; stronger effect = lower value; activity change, % (concentration not given with the values); in the data active means activity change below about -65%; inconclusive means mostly about -30% to -63%
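Six1/Eya2 binding was read as AlphaScreen signal after compounds were pinned into GST-Six1 plus His-tagged Eya2 (5X stock 250/500 nM) in pH 8.0 Tris/NaCl/TCEP buffer, beads added, then incubated 1 h, 37 C, dark.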
CtBP-E1A blk – CtBP/E1A binding inhibition | activity change, % (no concentration beside the values) | AID 651724 | hit rate 0.49% among 340,000 | AlphaScreen GST-E1A/His-CtBP binding, 1536-well; stronger effect = lower value; in the data active means activity change below about -65%; inconclusive means mostly about -30% to -63%
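In 5 uL wells, 23 nL compound meets equimolar GST-E1A and His-CtBP (5X stock 125 nM each) for 2 h, 37 °C. Beads (5X, 50 ug/mL) then 1 h, 37 °C, dark.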
G9a block – blocks human histone lysine methyltransferase G9a; AID 504332; G9a H3K9 monomethylation, AlphaScreen, 2 h; hit rate 8.8% among 350,000; Q96KQ7; Potency, µM (doses to about 102 µM), most hits filed as inhibitors; further: nearly all actives have a fitted effect of over 75% in size
Target sequence (Q96KQ7 913-1193 limits assumed): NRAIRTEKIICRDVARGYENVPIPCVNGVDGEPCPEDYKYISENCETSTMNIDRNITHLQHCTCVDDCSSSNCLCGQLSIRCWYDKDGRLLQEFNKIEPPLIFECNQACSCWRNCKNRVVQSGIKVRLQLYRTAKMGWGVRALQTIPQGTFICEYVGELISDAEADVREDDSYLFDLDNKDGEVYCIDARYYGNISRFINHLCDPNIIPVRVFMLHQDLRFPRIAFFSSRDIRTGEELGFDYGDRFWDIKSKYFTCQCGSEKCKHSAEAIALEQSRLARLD
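Chemiluminescent proximity detection of H3K9 monomethylation, read after 10 min bead incubation in the dark. Reaction: 20 nM G9a, 500 nM biotin-H3K9 peptide, 20 uM SAM cofactor, 2 h, room temperature, following 15 min enzyme-compound preincubation.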
HP1b chromo inh – inhibitors of HP1-beta chromodomain binding to methylated histone tails | AID 540317 | Potency, µM (series often up to 114 µM), most hits filed as inhibitors | AlphaScreen HP1-beta / biotin-H3K9me3 peptide binding | hit rate 0.56% among 390,000; further: nearly all actives have a fitted effect of over 70% in size
Target sequence (P83916 whole entry, looked up): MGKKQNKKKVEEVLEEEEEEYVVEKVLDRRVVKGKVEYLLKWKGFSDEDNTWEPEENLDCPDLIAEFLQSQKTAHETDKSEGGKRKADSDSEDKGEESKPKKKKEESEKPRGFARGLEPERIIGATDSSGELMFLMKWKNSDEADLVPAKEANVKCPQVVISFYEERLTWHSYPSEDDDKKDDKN
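HP1-beta protein (50 nM final) preincubated 30 min at room temperature with biotinylated H3(1-18)K9me3 peptide (50 nM) in PBS pH 7.4, 0.01% Tween-20, then compound added for 30 min. AlphaScreen streptavidin donor/nickel chelate acceptor beads (10 ug/mL final), 30 min dark, luminescence read.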
Hits are given with their value; [ ] = another dose, or the depositor's remark. Unless noted, the call rests on the fitted dose curve; in most records, active means well fitted inhibition curve with a large enough effect; inconclusive means small, poorly fitted or top-dose-only effect; inactive means no such curve, though single readings can be large or run the other way.

What do the screens show for `COc1ccccc1OCC(=O)NCc1ccco1`?
JMJD2A Tudor: inactive; BAZ2B block: inactive; Six1-Eya2 blk: inactive; CtBP-E1A blk: inactive; G9a block: 56.2µM; HP1b chromo inh: inactive

What do the screens show for `COc1cccc(C(O)c2nc(-c3ccc(OC)nc3)cs2)c1` (centres undefined)?
Six1-Eya2 blk: inactive; CtBP-E1A blk: inactive

How did Cc1ccc(NC(=O)CNc2ccccc2N2CCCC2=O)cc1S(=O)(=O)N1CCCCC1 do in these assays?
JMJD2A Tudor: inactive; BAZ2B block: inactive; Six1-Eya2 blk: inactive; CtBP-E1A blk: inactive; G9a block: 3.16µM; HP1b chromo inh: inactive

Results for CO/N=C/c1ccc(N2CCN(C(=O)c3ccc(Cl)cc3Cl)CC2)c([N+](=O)[O-])c1 ?
JMJD2A Tudor: inconclusive; BAZ2B block: inconclusive; Six1-Eya2 blk: inconclusive; CtBP-E1A blk: inconclusive; G9a block: 20µM; HP1b chromo inh: inactive

Results for CCOC(=O)Cn1c(=O)n(C2CCCCC2)c2nc(-c3ccc(CC)cc3)nc(C(N)=O)c21 ?
JMJD2A Tudor: inactive; BAZ2B block: inactive; G9a block: inactive; HP1b chromo inh: inactive

What do the screens show for `CCOc1cc(CN2CCc3c([nH]c4ccccc34)C2)ccc1OC`?
JMJD2A Tudor: 3.2µM; BAZ2B block: 50µM; Six1-Eya2 blk: inactive; CtBP-E1A blk: inactive; G9a block: 11µM; HP1b chromo inh: inconclusive

How did CCN(C(=O)c1cccc(S(=O)(=O)N2CCCCC2)c1)C1CCS(=O)(=O)C1 (centres undefined) do in these assays?
JMJD2A Tudor: inactive; BAZ2B block: inactive; Six1-Eya2 blk: inactive; CtBP-E1A blk: inactive; G9a block: inactive[12.7 µM]; HP1b chromo inh: inactive

What do the screens show for `CCCN(CCC)CC(C)(C)NS(=O)(=O)c1ccc(Cl)cc1`?
JMJD2A Tudor: 2.5µM; BAZ2B block: inconclusive; Six1-Eya2 blk: inactive; CtBP-E1A blk: inactive; G9a block: inconclusive; HP1b chromo inh: inconclusive

How did COc1ccc2c(Cl)c(C(=O)NCCCn3ccnc3)sc2c1Cl do in these assays?
JMJD2A Tudor: inconclusive; BAZ2B block: inconclusive; Six1-Eya2 blk: inactive; CtBP-E1A blk: inactive; G9a block: inconclusive; HP1b chromo inh: inactive

How did CCOC(=O)c1c(S(=O)(=O)N2CCC(C(=O)Nc3ccc(C)cc3C)CC2)c(C)n(C)c1C do in these assays?
JMJD2A Tudor: inactive; BAZ2B block: inactive; G9a block: inactive; HP1b chromo inh: inactive

How did CN(C)S(=O)(=O)c1ccc2c(c1)N(CC(=O)Nc1ccc(F)cc1)C(=O)CS2 do in these assays?
JMJD2A Tudor: inactive; BAZ2B block: inactive; G9a block: inactive; HP1b chromo inh: inactive

Results for CC1CC(C)(C)CC2(C1)NC(=O)N(CC(=O)Nc1ccc(N3CCCCC3)cc1)C2=O (centres undefined) ?
JMJD2A Tudor: inconclusive; BAZ2B block: inconclusive; Six1-Eya2 blk: inactive; CtBP-E1A blk: inactive; G9a block: 45µM; HP1b chromo inh: inconclusive

What do the screens show for `CCOC(=O)N1CCN(C(=O)COC(=O)c2cc(C)ccc2C)CC1`?
JMJD2A Tudor: inactive; Six1-Eya2 blk: inactive; CtBP-E1A blk: inactive; HP1b chromo inh: inactive

What do the screens show for `Cc1ccc(Nc2nc(CSc3nnc(-c4cccnc4)n3-c3ccccc3F)cs2)cc1`?
JMJD2A Tudor: inconclusive; BAZ2B block: inconclusive; Six1-Eya2 blk: inactive; CtBP-E1A blk: inactive; G9a block: inconclusive; HP1b chromo inh: inactive

What do the screens show for `CC(C)(C)c1cc(NC(=O)C2(C)CCN2C(=O)c2ccccc2CCc2ccccc2)no1` (centres undefined)?
Six1-Eya2 blk: inactive; CtBP-E1A blk: inactive

What do the screens show for `Cc1[nH]n(-c2ccccc2)c(=O)c1/C=N/c1ccccn1`?
JMJD2A Tudor: inactive; BAZ2B block: inconclusive; Six1-Eya2 blk: inactive; CtBP-E1A blk: inactive; G9a block: inactive; HP1b chromo inh: inactive

Results for O=C(c1ccccn1)N(Cc1cc2ccccc2[nH]c1=O)C1CCCCC1 ?
JMJD2A Tudor: inactive; BAZ2B block: inactive; Six1-Eya2 blk: inactive; CtBP-E1A blk: inactive; G9a block: inactive; HP1b chromo inh: inactive

How did CCOC(=O)C1=C(O)C(=O)NC(c2ccccc2)=C(OCC)C1 do in these assays?
JMJD2A Tudor: inactive; BAZ2B block: inactive; Six1-Eya2 blk: inactive; CtBP-E1A blk: inactive; G9a block: 45µM; HP1b chromo inh: inactive

Screening results from PubChem BioAssay.
